Like-named read-outs stand apart in the source and are kept apart here.
Legend:
Parameters in all cases: species or system human, MV4-11 + K-562 + COLO205 + SK-N-BE2 + OVCAR-8
[1] = test system: BUB1; details: read-out: apparent Kd, n = 1
[2] = test system: CAMK2B; details: read-out: apparent Kd; compound concentrations: 100 nM and 1000 nM (sheet 'Samples'), CATDS: 0.32138183230231099; n = 1
[3] = test system: FN3K; details: read-out: apparent Kd; compound concentrations: 100 nM and 1000 nM (sheet 'Samples'), CATDS: 0.15794853926882399; n = 1
[4] = test system: ICK; details: read-out: apparent Kd; compound concentrations: 100 nM and 1000 nM (sheet 'Samples'), CATDS: 0.184620648021635; n = 1
[5] = test system: MAPKAPK2; details: read-out: apparent Kd; compound concentrations: 100 nM and 1000 nM (sheet 'Samples'), CATDS: 0.25784854376508698; n = 1
[6] = test system: MAPK14; details: read-out: apparent Kd; compound concentrations:100 nM and 1000 nM (sheet 'Samples'); n = 1
[7] = test system: AURKA; details: read-out: apparent Kd; compound concentrations: 100 nM and 1000 nM (sheet 'Samples'), CATDS: 4.2728158523190798E-2; n = 1
[8] = test system: AURKB; details: read-out: apparent Kd, compound concentrations: 100 nM and 1000 nM (sheet 'Samples'), n = 1
[9] = test system: CSNK1D; details: read-out: apparent Kd; compound concentrations: 100 nM and 1000 nM (sheet 'Samples'), CATDS: 5.89125677268394E-2; n = 1
[10] = test system: CSNK1E; details: read-out: apparent Kd; compound concentrations: 100 nM and 1000 nM (sheet 'Samples'), CATDS: 4.0450014161249097E-2; n = 1
[11] = test system: DDR1; details: read-out: apparent Kd; compound concentrations: 100 nM and 1000 nM (sheet 'Samples'), CATDS: 6.5674707070784599E-2; n = 1
[12] = test system: DDR2; details: read-out: apparent Kd; compound concentrations: 100 nM and 1000 nM (sheet 'Samples'), CATDS: 3.7339921381228602E-2; n = 1
[13] = test system: EPHB6; details: read-out: apparent Kd; compound concentrations: 100 nM and 1000 nM (sheet 'Samples'), CATDS: 3.6673450698806898E-2; n = 1
[14] = test system: FLT3; details: read-out: apparent Kd, compound concentrations: 100 nM and 1000 nM (sheet 'Samples'), n = 1
[15] = test system: FLT4; details: read-out: apparent Kd; compound concentrations: 100 nM and 1000 nM (sheet 'Samples'), CATDS: 4.30316479834668E-2; n = 1
[16] = test system: GAK; details: read-out: apparent Kd; compound concentrations: 100 nM and 1000 nM (sheet 'Samples'), CATDS: 7.8479207153445404E-2; n = 1
[17] = test system: LIMK2; details: read-out: apparent Kd, compound concentrations: 100 nM and 1000 nM (sheet 'Samples'), n = 1
[18] = test system: NQO2; details: read-out: apparent Kd; compound concentrations: 100 nM and 1000 nM (sheet 'Samples'), CATDS: 0.178299559019577; n = 1
[19] = test system: PDGFRB; details: read-out: apparent Kd, compound concentrations: 100 nM and 1000 nM (sheet 'Samples'), n = 1
[20] = test system: RET; details: read-out: apparent Kd; compound concentrations: 100 nM and 1000 nM (sheet 'Samples'), CATDS: 0.111645797001171; n = 1
[21] = test system: RIPK2; details: read-out: apparent Kd; compound concentrations: 100 nM and 1000 nM (sheet 'Samples'), CATDS: 3.9651452900350902E-2; n = 1
[22] = test system: RIPK3; details: read-out: apparent Kd; compound concentrations: 100 nM and 1000 nM (sheet 'Samples'), CATDS: 3.2567224991893698E-2; n = 1
[23] = test system: SIK2; details: read-out: apparent Kd; compound concentrations: 100 nM and 1000 nM (sheet 'Samples'), CATDS: 4.1786415024185397E-2; n = 1
[24] = test system: TGFBR1; details: read-out: apparent Kd; compound concentrations: 100 nM and 1000 nM (sheet 'Samples'), CATDS: 3.3015845196466199E-2; n = 1
[25] = test system: TGFBR2; details: read-out: apparent Kd; compound concentrations: 100 nM and 1000 nM (sheet 'Samples'), CATDS: 3.2296969977490597E-2; n = 1
[26] = test system: TNK1; details: read-out: apparent Kd; compound concentrations: 100 nM and 1000 nM (sheet 'Samples'), CATDS: 4.85220574572469E-2; n = 1
[27] = test system: BMPR2; details: read-out: apparent Kd; compound concentrations:100 nM and 1000 nM (sheet 'Samples'); n = 1
[28] = test system: CDC42; details: read-out: apparent Kd; compound concentrations:100 nM and 1000 nM (sheet 'Samples'); n = 1
[29] = test system: CLK4; details: read-out: apparent Kd; compound concentrations:100 nM and 1000 nM (sheet 'Samples'); n = 1
[30] = test system: EGFR; details: read-out: apparent Kd; compound concentrations: 100 nM and 1000 nM (sheet 'Samples'), CATDS: 9.4589689461148804E-2; n = 1
[31] = test system: EIF2AK1; details: read-out: apparent Kd; compound concentrations: 100 nM and 1000 nM (sheet 'Samples'), CATDS: 0.14381895647439999; n = 1
[32] = test system: LIMK1; details: read-out: apparent Kd; compound concentrations: 100 nM and 1000 nM (sheet 'Samples'), CATDS: 8.0890535197294403E-2; n = 1
[33] = test system: NNT; details: read-out: apparent Kd; compound concentrations: 100 nM and 1000 nM (sheet 'Samples'), CATDS: 8.6496378870903501E-2; n = 1
[34] = test system: TESK2; details: read-out: apparent Kd; compound concentrations: 100 nM and 1000 nM (sheet 'Samples'), CATDS: 9.3788253526120594E-2; n = 1

For `CSc1ccc(-c2nc3n(c2-c2ccncc2)CCC3)cc1` [SKF-105561], which potency estimated from few doses ([1]; compound concentrations: 100 nM and 1000 nM (sheet 'Samples'), CATDS: 0.15968057437579899) is on record?
The potency estimated from few doses was 2300 nM.

What about the potency estimated from few doses [2] of the same compound?
Its potency estimated from few doses is 557 nM.

And the potency estimated from few doses [3]?
The potency estimated from few doses was 2370 nM.

And the potency estimated from few doses [4]?
The potency estimated from few doses was 1580 nM.

And the potency estimated from few doses [5]?
The potency estimated from few doses was 803 nM.

For `Cl.Oc1cccc(-c2nc(-c3ccccc3)[nH]c2-c2ccncc2)c1` [SB-610251-B], which potency estimated from few doses ([1]; compound concentrations:100 nM and 1000 nM (sheet 'Samples')) is on record?
Its potency estimated from few doses is 2530 nM.

What about the potency estimated from few doses [6] of the same compound?
Its potency estimated from few doses is 1570 nM.

How did the potency estimated from few doses [7] turn out when `CCCCc1nn2ncccc2c1-c1ccnc(Nc2ccc(N3CCN(C)CC3)cc2)n1` [GW684941X] was run?
Its potency estimated from few doses is 853 nM.

What about the potency estimated from few doses ([8]; CATDS: 4.3580096723042298E-2) of the same compound?
Its potency estimated from few doses is 809 nM.

And the potency estimated from few doses ([1]; compound concentrations: 100 nM and 1000 nM (sheet 'Samples'), CATDS: 4.7022132934679002E-2)?
Its potency estimated from few doses is 667 nM.

What about the potency estimated from few doses [9] of the same compound?
Its potency estimated from few doses is 400 nM.

What about the potency estimated from few doses [10] of the same compound?
The potency estimated from few doses was 993 nM.

What about the potency estimated from few doses [11] of the same compound?
Its potency estimated from few doses is 320 nM.

What about the potency estimated from few doses [12] of the same compound?
Its potency estimated from few doses is 1270 nM.

What about the potency estimated from few doses [13] of the same compound?
Its potency estimated from few doses is 1340 nM.

What about the potency estimated from few doses ([14]; CATDS: 0.27087793421716799) of the same compound?
Its potency estimated from few doses is 32.5 nM.

What about the potency estimated from few doses [15] of the same compound?
The potency estimated from few doses was 837 nM.

And the potency estimated from few doses [16]?
The potency estimated from few doses was 227 nM.

What about the potency estimated from few doses ([17]; CATDS: 3.6080783188173302E-2) of the same compound?
The potency estimated from few doses was 1420 nM.

What about the potency estimated from few doses [18] of the same compound?
The potency estimated from few doses was 58.6 nM.

And the potency estimated from few doses ([19]; CATDS: 5.3358090976632598E-2)?
The potency estimated from few doses was 496 nM.

And the potency estimated from few doses [20]?
Its potency estimated from few doses is 122 nM.

What about the potency estimated from few doses [21] of the same compound?
Its potency estimated from few doses is 1050 nM.

And the potency estimated from few doses [22]?
Its potency estimated from few doses is 2080 nM.

And the potency estimated from few doses [23]?
The potency estimated from few doses was 906 nM.

What about the potency estimated from few doses [24] of the same compound?
Its potency estimated from few doses is 1970 nM.

And the potency estimated from few doses [25]?
Its potency estimated from few doses is 2150 nM.

And the potency estimated from few doses [26]?
The potency estimated from few doses was 618 nM.

For `O=C1Nc2ccc(C(=O)c3ccco3)cc2C1=Cc1cc(Cl)c(O)c(Cl)c1` [GW406108X], which potency estimated from few doses [27] is on record?
The potency estimated from few doses was 15.8 nM.

What about the potency estimated from few doses [28] of the same compound?
Its potency estimated from few doses is 93.8 nM.

And the potency estimated from few doses [29]?
Its potency estimated from few doses is 85.5 nM.

What does the source list for `Nc1ncnc2scc(-c3ccc(NC(=O)Cc4cc(F)ccc4F)cc3)c12.O=C(O)C(F)(F)F` [SB-731254-M]?
potency estimated from few doses ([8]; CATDS: 0.15442610034884699): 399 nM; potency estimated from few doses [30]: 1180 nM; potency estimated from few doses [31]: 457 nM; potency estimated from few doses ([14]; CATDS: 0.410073684021382): 85.2 nM; potency estimated from few doses [32]: 1910 nM; potency estimated from few doses ([17]; CATDS: 0.109376912936183): 817 nM; potency estimated from few doses [33]: 1530 nM; potency estimated from few doses ([19]; CATDS: 9.2318331607570206E-2): 1260 nM; potency estimated from few doses [34]: 1210 nM
